# Experimental data as given in PubChem BioAssay (Tox21).
# Results filed as inconclusive are left out. Calls of active or inactive are those of the source. The call rests on the fitted dose curve; in most records, active means well fitted activation curve with a large enough effect in the repeat runs; inconclusive means weak or mixed curves; inactive means flat fitted curve, though single readings scatter.
# Assay: A CellTox Green Cytotoxicity Assay to monitor cytotoxicity in HepG2 cells - 32 hour (AID 1224883); further: nearly all actives have a fitted effect of over 50% in size
# Conditions: CellTox Green fluorescence; series mostly up to 76.8 µM; cytotoxicity increase: at the top concentration
# Description: National Center for Advancing Translational Sciences [NCATS]
# NIH Chemical Genomics Center [NCGC]
# U.S. Environmental Protection Agency [EPA]
# National Institutes of Environmental Health Sciences [NIEHS]
# National Toxicology Program [NTP]
# Cell-based models are critical for drug discovery. Determining the natural cytotoxic effects resulting from test compounds is an essential research activity. A CellTox Green Cytotoxicity Assay to monitor cytotoxicity in real time of continues cell culture during 40 hours of the compound treatment was used to screen Tox21 10K library compounds in HepG2 cells. CellTox Green Cytotoxicity Assay is a nonlytic, homogeneous, biofluorescent method to measure cytotoxicity in cell culture after experimental manipulation. The assay system uses a proprietary asymmetric cyanine dye that is excluded from viable cells but preferentially stains the dead cell's DNA. […] Viable cells produce no appreciable increases in fluorescence. Therefore, the fluorescence signal produced by the binding interaction with dead cell DNA is proportional to cytotoxicity.
# The mixture of HepG2 cell suspension and reagents were dispensed at 600cells/6 ul/well in 1536-well tissue culture treated black solid bottom plates using a Multidrop dispenser. After the assay plates were incubated at a 37 C/5% CO2 incubator for 5 hours, 23 nL of compounds dissolved in DMSO, positive and negative controls was transferred to the assay plate by a pintool work station. The plates were incubated at 37 C for 40 hours. The fluorescence intensity were measured at 0h, 8h, 16h, 24h, 32h and 40h time points using ViewLux plate reader during compound treatment.
# On the % scale 0 is the no-effect control and ±100 the full control effect; potency means the concentration at half of the fitted maximal effect.
SMILES,Potency,cytotoxicity increase
CN(C/C=C/c1ccccc1)Cc1cccc2ccccc12,23.9 µM (active),
CC1=CC[C@@H](C(C)(C)O)CC1,,-22.2% (inactive)
O=C(CCN1CCC(c2ccccc2)C1)c1ccc2c(c1)OCCO2 (stereo not given),26.8 µM (active),
Clc1ccc2c(Cl)ccnc2c1,,3.17% (inactive)
Cc1ccc2sc3cccc(C)c3c2c1,,-7.45% (inactive)
CCSCC,,-4.41% (inactive)
CCCCNc1ccc(NCCCC)c2c1C(=O)c1ccccc1C2=O,,-3.73% [at 15.8 µM] (inactive)
CC(C)=CCC[C@H](C)CC=O,,18.6% (inactive)
Nc1ccc2c(S(=O)(=O)O)cccc2c1S(=O)(=O)O,,1.76% [at 35.3 µM] (inactive)
O=C1C=CC(=O)N1c1cccc(N2C(=O)C=CC2=O)c1,11 µM (active),
O=C(Cl)c1ccc(Cl)cc1Cl,54.9 µM (active),
Cc1ccc(S(=O)(=O)C(I)I)cc1,43.6 µM (active),
CCC(C)(C)c1ccc(CC(C)CN2C[C@@H](C)O[C@@H](C)C2)cc1 (stereo not given in full),21.3 µM (active),
C=C(C)CCO,,-22% (inactive)
S=C1NC=NC2N=CNC12 (stereo not given),,1.93% (inactive)
O=C(Nc1ccccc1)c1cc(Cl)ccc1O,49 µM (active),
C/C(=C\c1ccc(C(=O)O)cc1)c1ccc2c(c1)C(C)(C)CCC2(C)C,,19% [at 35.3 µM] (inactive)
CC/C=C(\C)C=O,,-2.25% (inactive)
COc1cc(OC)nc(NC(=O)NS(=O)(=O)Nc2ccccc2C(=O)N(C)C)n1,,8.52% (inactive)
CC(=O)[C@]1(O)Cc2c(O)c3c(c(O)c2[C@@H](O[C@H]2C[C@H](N)[C@H](O)[C@H](C)O2)C1)C(=O)c1ccccc1C3=O,23.9 µM (active),

SMILES,Potency,cytotoxicity increase
CCCCCCCCCCCCS(=O)(=O)Cl,,-17.3% [at 15.8 µM] (inactive)
COc1cc2ncnc(Nc3cccc(Cl)c3)c2cc1OC,,-17.4% [at 15.8 µM] (inactive)
CCCCCCCCCC[N+](C)(CCCCCCCCCC)CCC[Si](OC)(OC)OC,21.9 µM (active),
C/C=C/C(=O)C1=C(C)C=CCC1(C)C,,0.113% (inactive)
CC(C)(c1ccc(Oc2ccc(N)cc2)cc1)c1ccc(Oc2ccc(N)cc2)cc1,,0.544% (inactive)
C=CC(=O)O[C@H]1C[C@@H]2CC[C@@]1(C)C2(C)C,,1.46% (inactive)
C[C@H]1O[C@@H](O[C@H]2CC[C@@]3(C)[C@H](CC[C@@H]4[C@@H]3C[C@@H](O)[C@]3(C)[C@@H](C5=CC(=O)OC5)CC[C@]43O)C2)C[C@H](O)[C@@H]1O[C@H]1C[C@H](O)[C@H](O[C@H]2C[C@H](O)[C@H](O[C@@H]3O[C@H](CO)[C@@H](O)[C@H](O)[C@H]3O)[C@@H](C)O2)[C@@H](C)O1,,13.1% [at 35.3 µM] (inactive)
CN1CCN(CCCN2c3ccccc3Sc3ccc(Cl)cc32)CC1,23.9 µM (active),
NCc1ccco1,,-2.52% (inactive)
C1CCSC1,,3.81% (inactive)
CCCC(C)C=O (stereo not given),,-17.3% (inactive)
ClC(c1ccccc1)(c1ccccc1)c1ccccc1,,-0.605% (inactive)
C1=CCCC1,,-12.8% (inactive)
COc1cc(/C=C/C(=O)CC(=O)/C=C/c2ccc(O)c(OC)c2)ccc1O,49.3 µM (active),
NC(=O)c1ccccc1Cl,,-8.02% (inactive)
c1ccc(C[P+](c2ccccc2)(c2ccccc2)c2ccccc2)cc1,21.9 µM (active),
O=C1OC(=O)c2cc(-c3ccc4c(c3)C(=O)OC4=O)ccc21,,0.461% (inactive)
CCc1c(C)cc(N)c(CC)c1N,,-11.5% (inactive)
CC(CC(C)(C)C)CC(C)(C)CC(C)(C)C (stereo not given),,-13.8% [at 35.3 µM] (inactive)
SC1CCCCC1,,5.77% (inactive)
